The source of these data is PubChem BioAssay (NCATS).

Several values for one entry are separate records, joined by “and”; a condition that tells them apart may be missing. Identical values can stand only once. Results filed as inconclusive are left out. Activity calls are given as the source filed them. Unless noted, calls follow the shape of the dose curve; as a rule, active = well fitted curve in the direction sought with a large enough effect; inconclusive = small, poorly fitted or top-dose-only effect, or another doubt; inactive = no such curve, though single readings can be large; an effect the other way counts as inactive or inconclusive.

Assay [1] is described as follows: Cell Viability - SK-N-SH (AID 435; calls by dose curve; also: potency is read from the fitted curve at half-maximal effect). As to conditions: SK-N-SH neuroblastoma cell viability qHTS. An outline of the steps: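 Luminescent ATP signal served as the viability read-out after 40 hours of compound treatment of human neuroblastoma SK-N-SH cells. Concentration-response data, scaled between DMSO and 100 uM tamoxifen, gave AC50 values by standard Hill modeling.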

Assay [2] is described as follows: Cell Viability - N2a (AID 540).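 Also: plate controls were DMSO alone for no effect and tamoxifen control for full effect; nearly all actives have a fitted effect of over 45% in size.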 As to conditions: N2a mouse neuroblastoma cell viability; activity change, negative = cytotoxicity: at 92.2 µM (top of the series). An outline of the steps: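 N2a mouse neuroblastoma, 1500 cells/well, 5 hr settle; compound 40 hr, 37 °C; CellTiter-Glo 20 min RT; luminescence; Hill-fit AC50.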
Assay [3] is described as follows: Cell Viability - H-4-II-E (AID 543). Also: % is scaled to controls: 0 for no effect and ±100 for the full control effect; nearly all actives have a fitted effect of over 35% in size. As to conditions: H-4-II-E rat hepatoma viability; series mostly up to 92.2 µM. An outline of the steps: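 qHTS, rat hepatoma H-4-II-E, 1500 cells/well; 40 hr compound exposure, 37 °C; CellTiter-Glo ATP luminescence after 20 min RT; AC50 by standard Hill fit.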
Assay [4] in a line: Cell Viability - Renal Proximal Tubule (AID 545).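 Also: 0% = DMSO only and -100% = 100 µM tamoxifen; nearly all actives have a fitted effect of over 40% in size.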 As to conditions: renal proximal tubule cells viability, primary cells of rat origin; activity change, negative = cytotoxicity: at 91.7 µM (top of the series). An outline of the steps: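 Luminescent ATP signal (CellTiter-Glo) served as the viability read-out after 40 hr compound exposure of freshly isolated rat proximal tubule cells at 37 °C. Concentration-dependent ATP loss was fitted with the Hill equation to give AC50.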

Assay [5] can be described thus: Cell Viability - LYMP2-001 (AID 921).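 Also: cells exposed to compound for 24 h at 37 °C; 0% = DMSO only and full inhibition = tetraoctylammonium bromide control wells; nearly all actives have a fitted effect of over 70% in size.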 The following applies: LYMP2-001 lymphoblastoid cell viability; series mostly up to 92.2 µM. Summed up: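 Steps: seed 2500 lymphoblastoid cells/well; 5 hr, 37 C; add compound; 24 hr, 37 C; CellTiter-Glo reagent, 30 min room temperature; read luminescence. Concentration-response modeled by Hill equation for AC50.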
Assay [6] is described as follows: MultiTox-Fluor Cytotoxicity Assay - LYMP1-001 - Live Cells (AID 947).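 Also: 0% = DMSO only and full inhibition = tetraoctylammonium bromide control.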 As to conditions: LYMP1-001 lymphoblastoid cells, live-cell protease fluorescence viability; series mostly up to 92.2 µM.
Assay [7] is described as follows: MultiTox-Fluor Cytotoxicity Assay - LYMP1-002 - Dead Cells (AID 960).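 Also: 0% = DMSO and 100% = tetraoctylammonium bromide; nearly all actives have a fitted effect of over 60% in size.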 As to conditions: LYMP1-002 lymphoblastoid cells, dead-cell protease fluorescence; series mostly up to 46.1 µM. An outline of the steps:
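Readout: fluorescence at 485/520 from cell-impermeant bis-AAF-R110 cleaved by proteases leaking from damaged cells. LYMP1-002 lymphoblastoid line, 16 hr compound treatment at 37 C, concentration-response in qHTS format; Hill-equation AC50 values.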

Assay [8] is described as follows: Cell Viability - LYMP1-003 - Assay at 40 hr (AID 964). Also: % is scaled to controls: 0 for no effect and ±100 for the full control effect; nearly all actives have a fitted effect of over 60% in size. The following applies: LYMP1-003 lymphoblastoid viability; series mostly up to 92.2 µM. An outline of the steps: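 LYMP1-003 lymphoblastoid cells, 2500/well; 5 hr preincubation, 40 hr compound exposure, 37 C; CellTiter-Glo 30 min RT; luminescence; Hill-fit AC50. Positive control tetraoctylammonium bromide.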

Assay [9] is described as follows: Cell Viability - LYMP2-004 (AID 966).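 Also: cells exposed to compound for 24 h; plate controls were DMSO only for no effect and tetraoctylammonium bromide control for full effect; nearly all actives have a fitted effect of over 65% in size.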 As to conditions: LYMP2-004 lymphoblastoid cell viability, qHTS; series mostly up to 92.2 µM. An outline of the steps:
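Luminescent ATP read-out (CellTiter-Glo, 30 min RT) after 24 hr compound exposure at 37 C; 2500 lymphoblastoid cells/well, complete medium. Decrease in ATP = cytotoxicity; AC50 from standard Hill model.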

Assay [10] can be described thus: Cell Viability - LYMP2-009 (AID 968).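 Also: cells exposed to compound for 24 h at 37 °C; 0% = DMSO alone and the full-kill end = tetraoctylammonium bromide at 92 µM; nearly all actives have a fitted effect of over 55% in size.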 The following applies: LYMP2-009 lymphoblastoid cell viability; series mostly up to 92.2 µM.
The nature of assay [11]: Cell Viability - LYMP2-015 (AID 971).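 Also: cells exposed to compound for 24 h; 0% = DMSO only and full effect = 92 µM tetraoctylammonium bromide; nearly all actives have a fitted effect of over 55% in size.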 The following applies: LYMP2-015 lymphoblastoid cell viability; series mostly up to 92.2 µM. Summed up: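 qHTS cytotoxicity: 2500 cells/well, 5 hr 37 C, compound 24 hr 37 C, CellTiter-Glo 30 min RT, luminescence. Loss of ATP = toxicity; AC50 via standard Hill fit.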
Assay [12] in a line: Cell Viability - LYMP2-017 (AID 972).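 Also: cells exposed to compound for 24 hours at 37 °C; % is scaled to controls: 0 for no effect and ±100 for the full control effect; nearly all actives have a fitted effect of over 55% in size.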 As to conditions: LYMP2-017 lymphoblastoid cell viability; series mostly up to 92.2 µM. Summed up: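 Luminescent ATP read-out (CellTiter-Glo, 30 min RT) reports viable cell number. Cells: human lymphoblastoid line, 2500 per well, 5 hr preincubation, 24 hr compound exposure at 37 C. AC50 is derived from qHTS concentration-response data using the standard Hill model.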

Assay [13] can be described thus: Cell Viability - LYMP2-019 (AID 973).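 Also: cells exposed to compound for 24 h at 37 °C; 0% = DMSO alone and full effect = 92 µM tetraoctylammonium bromide; nearly all actives have a fitted effect of over 55% in size.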 As to conditions: LYMP2-019 lymphoblastoid cell line viability; series mostly up to 92.2 µM. An outline of the steps:
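qHTS, 1536-well; 2500 cells/well; 5 hr pre-incubation, 24 hr compound exposure, 37 C; CellTiter-Glo added, 30 min RT; luminescence read; AC50 via standard Hill equation.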

Assay [14] can be described thus: Cell Viability - LYMP2-010 (AID 981). The following applies: LYMP2-010 lymphoblastoid cell viability, qHTS; series mostly up to 92.2 µM. Summed up: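 qHTS cytotoxicity, 1536-well: 2500 cells/well, 5 hr settle, 24 hr compound at 37 C, CellTiter-Glo 30 min RT, luminescence read. Decrease in ATP = toxicity; AC50 via standard Hill equation. Positive control tetraoctylammonium bromide.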
In general terms: In qHTS, concentration-response curves come from the screen itself.

Assay [15] is described as follows: qHTS assay for small molecule agonists of retinoid X receptor alpha signaling (AID 588544; calls by dose curve). The following applies: HEK293T RXRa-UAS-bla, beta-lactamase reporter, 18 h; 530 nm emission.
In assay [16] the target is Retinoic acid receptor RXR-alpha (Homo sapiens) (UniProt P19793). Described as above. As to conditions: HEK293T RXRa-UAS-bla, beta-lactamase reporter, 18 h; series mostly up to 76.7 µM.
Retinoic acid receptor RXR-alpha (Homo sapiens), sequence (P19793 whole entry, looked up): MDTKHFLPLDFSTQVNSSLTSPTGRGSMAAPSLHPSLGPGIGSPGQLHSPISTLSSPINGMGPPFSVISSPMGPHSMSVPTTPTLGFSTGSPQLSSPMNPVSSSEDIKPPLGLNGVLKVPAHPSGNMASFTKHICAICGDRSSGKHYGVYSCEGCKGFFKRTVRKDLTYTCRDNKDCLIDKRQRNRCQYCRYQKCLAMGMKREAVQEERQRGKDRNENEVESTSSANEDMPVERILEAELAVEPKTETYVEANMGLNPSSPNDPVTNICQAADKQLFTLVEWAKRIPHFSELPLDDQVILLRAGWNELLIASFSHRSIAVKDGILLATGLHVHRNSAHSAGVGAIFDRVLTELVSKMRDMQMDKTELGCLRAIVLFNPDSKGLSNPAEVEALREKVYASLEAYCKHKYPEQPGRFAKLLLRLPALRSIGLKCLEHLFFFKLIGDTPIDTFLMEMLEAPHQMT
Assay [17] has as its target Thyroid hormone receptor beta (Homo sapiens) (UniProt P10828). Kind of assay: qHTS assay for small molecule antagonists of thyroid hormone receptor beta signaling (AID 588547; active = well fitted inhibition curve with a large enough effect in the signal ratio, with a control signal flat, not every such curve was filed as active; the % refers to the signal ratio;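 also: cells stimulated with 0.4 nM T3 agonist during compound exposure; % is scaled to controls: 0 for no effect and ±100 for the full control effect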). The following applies: TR-UAS-bla HEK293, beta-lactamase ratio, antagonist mode, 18 h. An outline of the steps:
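TR-UAS-bla GripTite HEK293 cells in 2% charcoal/dextran FBS medium were preincubated 4 h at 37 C, given compound (0.59 nM to 92 uM) plus 0.4 nM T3 (final) for 18 h, then CCF4 for 2 h at RT; Hill fit gave IC50.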

Assay [18] is described as follows: qHTS assay for small molecule disruptors of the mitochondrial membrane potential - 5 hr assay (AID 651755; calls by dose curve; also: % is scaled to controls: 0 for no effect and ±100 for the full control effect; nearly all actives have a fitted effect of over 40% in size). The following applies: JC-1-type ratio dye; series mostly up to 92.2 µM. Summed up:
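Seed HepG2 overnight, add compound, incubate 5 hr at 37C and 5% CO2, stain 30 min with Mito-MPS, then measure monomer (490/535 nm) and aggregate (540/590 nm) fluorescence.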

The nature of assay [19]: qHTS assay for small molecule agonists of the antioxidant response element (ARE) signaling pathway measured by Nrf2-dependant transcriptional activity (AID 720636; active = well fitted curve in the direction sought with a large enough effect in the repeat runs; an effect the other way counts as inactive or inconclusive; also: % of control where 0% means no effect). The following applies: ARE-luc HepG2, Nrf2 luciferase reporter, 16 h; series mostly up to 92.4 µM. An outline of the steps: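 Nrf2-dependent transcription is measured in ARE-luc HepG2 cells: compound is applied for 16 hr at 37 C after a 6 hr attachment period, and luciferase activity is quantified by luminescence using ONE-Glo.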

The target in assay [20] is Nuclear receptor subfamily 1 group I member 2 (Rattus norvegicus) (UniProt Q9R1A7). Kind of assay: qHTS assay for small molecule activators of the rat pregnane X receptor (rPXR) signaling pathway (AID 651751; call rule not given here; also: 0% is about no effect). The following applies: rPXR reporter cells, luciferase (One-Glo), 24 h.
Nuclear receptor subfamily 1 group I member 2 (Rattus norvegicus), sequence (Q9R1A7 whole entry, looked up): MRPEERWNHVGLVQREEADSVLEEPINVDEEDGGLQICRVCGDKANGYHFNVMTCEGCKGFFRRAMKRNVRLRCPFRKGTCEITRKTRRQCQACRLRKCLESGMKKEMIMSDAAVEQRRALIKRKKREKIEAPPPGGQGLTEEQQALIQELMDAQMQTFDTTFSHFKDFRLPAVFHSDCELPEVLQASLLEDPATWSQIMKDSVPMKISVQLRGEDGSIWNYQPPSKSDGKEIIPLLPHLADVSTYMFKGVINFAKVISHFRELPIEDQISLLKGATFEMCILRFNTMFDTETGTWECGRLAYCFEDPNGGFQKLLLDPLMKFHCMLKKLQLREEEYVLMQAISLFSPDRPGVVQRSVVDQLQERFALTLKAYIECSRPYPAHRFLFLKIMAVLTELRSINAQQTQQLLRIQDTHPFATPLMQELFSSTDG

Thyroid hormone receptor beta (Homo sapiens), sequence (P10828 whole entry, looked up): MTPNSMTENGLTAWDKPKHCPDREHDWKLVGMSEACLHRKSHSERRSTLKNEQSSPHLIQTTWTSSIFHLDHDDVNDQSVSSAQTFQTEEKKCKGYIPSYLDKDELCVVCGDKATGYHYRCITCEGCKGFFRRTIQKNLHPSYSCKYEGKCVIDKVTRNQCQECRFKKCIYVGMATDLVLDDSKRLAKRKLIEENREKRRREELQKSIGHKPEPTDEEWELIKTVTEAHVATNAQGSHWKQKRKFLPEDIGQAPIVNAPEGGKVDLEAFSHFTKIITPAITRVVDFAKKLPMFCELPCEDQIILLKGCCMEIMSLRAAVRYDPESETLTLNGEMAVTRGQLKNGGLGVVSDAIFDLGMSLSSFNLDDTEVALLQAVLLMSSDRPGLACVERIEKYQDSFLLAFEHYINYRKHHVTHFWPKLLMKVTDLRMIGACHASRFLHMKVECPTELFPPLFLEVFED

With `CC(=O)OC1CC(C)OC(C)O1` (centres undefined), the Potency in [1] was > 92 µM (inactive). Also, the activity change, negative = cytotoxicity in assay [2] is 7.5% (inactive). For the same molecule, the Potency entry in [3], in assay [4], in assay [5], in assay [6], in [7] and in assay [8] was “inactive” in each case. Moreover, the Potency result in [9], in assay [10], in [11], in assay [12], in [13] and in assay [14] was “inactive” each time. Further, the Potency result in assay [16], in assay [18] and in [19] was “inactive” in each case. Also, the max response in [15] is -9.84% and -8.03%; in assay [20], -2.44% (inactive) and 3.14% (inactive). Moreover, the activity change % (negative = inhibition) in assay [17] is -11% (inactive) and -10.6% (inactive).
Take `C/C(Cl)=C/CCl`: the Potency in [1] was > 92 µM (inactive). Moreover, the activity change, negative = cytotoxicity in assay [2] was -6.1% (inactive). In addition, the Potency result in assay [3], in [4], in [5], in assay [6], in assay [8] and in assay [9] was “inactive” in each case. The Potency result in assay [10], in assay [11], in assay [12], in assay [13], in assay [14] and in assay [16] was “inactive” throughout. Moreover, the Potency result in assay [18] and in assay [19] was “inactive” each time. Further, the max response in [15] is -5.41%; in [20] it was -2.47% (inactive). In [17], the activity change % (negative = inhibition) is 0.318% (inactive).
`OCC(CBr)(CBr)CBr`: the Potency in [1] is > 92 µM (inactive). The Potency result in [3], in assay [4], in assay [5], in assay [6], in [8] and in assay [9] was “inactive” throughout. The Potency result in assay [10], in assay [11], in assay [12], in [13], in assay [14] and in assay [16] was “inactive” throughout. Further, the Potency result in assay [18] and in [19] was “inactive” in each case. In addition, the max response was -4.28% in assay [15] and 6.71% (inactive) in assay [20]. The activity change % (negative = inhibition) in assay [17] is -0.909% (inactive).
For the molecule `OC1CCCCC1`, in assay [1], the Potency is > 92 µM (inactive). Also, the activity change, negative = cytotoxicity in assay [2] was -3.26% (inactive). In addition, the Potency entry in assay [3], in assay [4], in assay [5], in assay [6], in [7] and in assay [8] was “inactive” in each case. Further, the Potency result in [9], in assay [10], in [11], in [12], in assay [13] and in [14] was “inactive” throughout. Moreover, the Potency result in assay [16] and in assay [19] was “inactive” in each case. Also, the figures for the max response in [15] and in assay [20] were -4.1% and 1.53% (inactive), respectively. The activity change % (negative = inhibition) in [17] was 4.86% (inactive).
As to `COc1cc(-c2ccc(N=C=O)c(OC)c2)ccc1N=C=O`, the Potency in assay [1] was > 92 µM (inactive). Moreover, the activity change, negative = cytotoxicity in assay [2] is 4.66% (inactive). In addition, the Potency entry in [3], in assay [4], in assay [5], in assay [6], in assay [7] and in assay [8] was “inactive” throughout. For the same molecule, the Potency entry in assay [9], in assay [10], in assay [11], in [12], in assay [13] and in assay [14] was “inactive” throughout. For the same molecule, the Potency result in assay [16], in [18] and in assay [19] was “inactive” each time. For the same molecule, the max response in assay [15] was -18.6%. Also, in assay [17], the activity change % (negative = inhibition) was -7.61% (inactive).
On to `CC(C)S`, for which the Potency in [1] was > 92 µM (inactive). The activity change, negative = cytotoxicity in [2] was -5.34% (inactive). The Potency result in assay [3], in assay [4], in [5], in assay [6], in [7] and in assay [8] was “inactive” in each case. In addition, the Potency result in assay [9], in assay [10], in [11], in assay [12], in assay [13] and in [14] was “inactive” each time. Besides, the Potency entry in assay [16], in [18] and in assay [19] was “inactive” throughout. In addition, the figures for the max response in [15] and in assay [20] were -9.69% and -6.45% (inactive), respectively. Moreover, the activity change % (negative = inhibition) in [17] is 11.8% (inactive).
Regarding `O=[N+]([O-])c1ccccc1Nc1ccccc1`, the Potency in assay [1] is > 92 µM (inactive). In addition, in [2], the activity change, negative = cytotoxicity was -9.33% (inactive). Further, the Potency entry in [3], in assay [4], in assay [6], in assay [7], in assay [8] and in assay [9] was “inactive” in each case. The Potency result in [10], in assay [11], in [12], in assay [13], in [14] and in assay [16] was “inactive” each time. The Potency entry in [18] and in [19] was “inactive” each time. Besides, the values for the max response in [15] and in [20] were -18.5% and -3.61% (inactive), respectively. For the same molecule, the activity change % (negative = inhibition) in assay [17] is 8.34% (inactive).
